RORgamma inh – ROR gamma (mouse) transcription inhibition; Drosophila S2 Gal4-RORgamma UAS-luciferase reporter, 20 h; Potency, µM (doses to about 53.6 µM), for the others: at the highest dose activity change, negative = inhibition, most hits filed as inhibitors; actives 5.4% (n = 310,000); also: nearly all actives have a fitted effect of over 60% in size
Target sequence (P51450 whole entry, looked up, the tested form may be a part): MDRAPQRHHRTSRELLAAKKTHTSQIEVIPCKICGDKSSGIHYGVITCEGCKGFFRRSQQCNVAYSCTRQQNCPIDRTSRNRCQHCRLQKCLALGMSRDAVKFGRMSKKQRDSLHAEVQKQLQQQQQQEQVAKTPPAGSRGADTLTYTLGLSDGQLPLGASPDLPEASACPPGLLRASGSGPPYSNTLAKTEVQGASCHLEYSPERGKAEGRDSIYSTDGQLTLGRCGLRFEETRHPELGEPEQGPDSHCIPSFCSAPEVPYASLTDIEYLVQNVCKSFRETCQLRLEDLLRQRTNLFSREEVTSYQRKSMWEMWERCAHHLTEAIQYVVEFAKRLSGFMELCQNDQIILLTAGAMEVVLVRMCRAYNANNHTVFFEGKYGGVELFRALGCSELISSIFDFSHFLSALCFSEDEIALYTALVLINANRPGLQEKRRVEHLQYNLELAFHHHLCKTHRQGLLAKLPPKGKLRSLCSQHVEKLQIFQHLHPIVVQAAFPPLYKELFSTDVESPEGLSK
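Drosophila S2 cells stably expressing Gal4-DBD/mouse RORγ fusion under metallothionein promoter plus UAS-luciferase; compound 1 h, then 700 uM CuSO4 induction for 20 h at ambient temperature; inhibition read as reduced luminescence.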
TDP1 cell CPT – DT40-hTDP1 cell growth loss with CPT; chicken DT40 Tdp1-/-;hTDP1 cells + 20 nM CPT, ATP luminescence, 48 h; Potency, µM (top dose mostly 46.2 µM), for the others: at the top dose activity change, negative = growth inhibition, usual class: inhibitors; actives 12% (n = 420,000); AID 686979; also: nearly all actives have a fitted effect of over 55% in size
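Chicken DT40 Tdp1-/- cells complemented with human TDP1, 400 cells/well, exposed to compounds plus 20 nM camptothecin for at least 48 h at 37 C; viability read as ATP content by CellTiter-Glo luminescence.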
12-LOX inh – ALOX12 (human) lipoxygenase inhibition. AID 1671190. actives 1.1% (n = 580,000). P18054. purified 12hLO, xylenol orange hydroperoxide absorbance. Potency, µM (titrated, usually from 108 µM), for the others: at the top dose activity change, negative = inhibition, hits mostly inhibitors
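Hydroperoxide product was detected by ferrous iron/xylenol orange as the 573 to 405 nm absorbance ratio. Arachidonic acid at 40 uM (final) was turned over for 30 min at room temperature by 150 nM human 12hLO, pH 7.0 Hepes buffer, after 15 min compound preincubation.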
ELG1 repair inh – blocks ELG1-dependent DNA repair in HEK293T cells; actives 2.3% (n = 330,000); Potency, µM (doses to about 46.1 µM), for the others: at the top dose activity change, negative = inhibition, most hits filed as inhibitors; AID 504467; HEK293T ELG1-luciferase reporter, luminescence, 16 h; DNA damage induced by 5-fluorouridine; also: nearly all actives have a fitted effect of over 55% in size
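Reporter activity after DNA damage by 5-fluorouridine is monitored. Compound-treated cells incubate 16 hr at 37 °C, then ONE-Glo is added for 30 min before luminescence reading.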
TDP1 cell noCPT – qHTS for Inhibitors of human tyrosyl-DNA phosphodiesterase 1 (TDP1): qHTS in cells in absence of CPT; DT40 Tdp1-/- hTDP1 cells, no CPT, ATP luminescence, 48 h; Potency, µM (series often up to 46.2 µM), for the others: top-dose activity change, negative = growth inhibition, hits mostly inhibitors; actives 15% (n = 420,000); AID 686978, 2013; also: nearly all actives have a fitted effect of over 55% in size
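DT40 Tdp1-/-;hTDP1 cells, no CPT (DMSO vehicle only), 400 cells/well; compounds pin-transferred; ≥48 hr, 37 °C; CellTiter-Glo 30 min RT dark, luminescence read.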
Gal4-VP16 FLuc – Gal4-VP16 reporter inhibition counter-screen; Drosophila S2 Gal4-VP16 UAS-luciferase, luminescence, 20 h; Potency, µM (series often up to 53.6 µM), for inactives: top-dose activity, negative = inhibition, usual class: inhibitors; actives 3.5% (n = 310,000); AID 2546;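 also: Gal4-VP16 expression switched on by copper sulfate through the metallothionein promoter; nearly all actives have a fitted effect of over 50% in size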
An asterisk follows results filed as active; u = inconclusive; x = no result given; [ ] = another dose, or the depositor's remark. This is a sample that favours compounds with a hit; in the whole collection about 15% have one here. Calls follow the shape of the dose curve; as a rule, active = well fitted curve in the direction sought with a large enough effect; inconclusive = small, poorly fitted or top-dose-only effect, or another doubt; inactive = no such curve, though single readings can be large; an effect the other way counts as inactive or inconclusive. % is scaled to controls: 0 for no effect and ±100 for the full control effect; potency is read from the fitted curve at half-maximal effect.

SMILES	RORgamma inh	TDP1 cell CPT	12-LOX inh	ELG1 repair inh	TDP1 cell noCPT	Gal4-VP16 FLuc
C[C@]12CCC(O)CC1CCC1C2CC[C@]2(C)C(c3cc(C(F)(F)F)n[nH]3)CCC12 (some centres undefined)	24.8%	u	-0.7%	u	13µM*	4.6%
COc1ccc(C(=O)COc2ccc(C)cc2NC(C)=O)cc1	u	u	148.1%	u	20.6µM*	-13.0%
CCC(=O)N(CCC(c1ccco1)C(C)C)Cc1ccccc1 (centres undefined)	27.9%	u	-43.1%	1.5%	u	22.4%
Cc1ccc(-c2nc3cc(NC(=O)c4cc5ccccc5o4)ccc3o2)cc1	x	-20.0%	-9.8%	x	u	x
Cc1oc(-c2cccs2)nc1CC(=O)NCc1ccc(F)cc1	x	x	-29.2%	x	x	x
O=C(CN1C(=O)NC2(CCOc3ccccc32)C1=O)Nc1ccc2c(c1)OCCO2 (centres undefined)	-3.1%	-20.6%	0.0%[57.4 µM]	0.5%	-15.4%	3.2%
CCOC(=O)C(Cc1c[nH]c2ccccc12)NC(=O)c1ccccc1Br (centres undefined)	8.91µM*	u	-26.4%	u	u	u
Cn1ncc2c(Nc3ccc(Cl)c(Cl)c3)ncnc21	u	u	-16.8%	u	u	-1.9%
CC(C)(C)C(=O)N1CCN(c2ccc(NC(=O)C3(c4ccccc4)CCCC3)cc2)CC1	x	x	-4.4%	x	x	x
Cc1nc2ccccc2cc1C(=O)N/N=C/c1cccs1	10µM*	-0.7%	0.2%	-8.5%	-20.0%	u
COC(=O)CC(NC(=O)c1ccc(C)cc1)c1ccccc1 (centres undefined)	8.91µM*	11.0%	2.1%	18.7%	-7.8%	-29.8%
CC(C)N1CCN(C(=O)[C@@]23CCCC[C@H]2N(C)C(=O)CC3)CC1	x	x	59.4%	x	x	x
Cc1cc(OCc2cccc(Cl)c2)c(C)cc1CN1CCOCC1	25.8%	18.4µM*	-13.8%	u	u	0.0%
Cc1cc(NC(=O)c2nn(C)c(=O)c3ccccc23)ccc1Br	x	x	-8.0%	x	x	x
COc1cccc(NC(=O)COc2ccc3c(C)cc(=O)oc3c2)c1	x	x	-9.0%	x	x	x
COc1ccc(OC)c(NC(=O)c2cccc(N3C(=O)C4C5CCC(C5)C4C3=O)c2)c1 (centres undefined)	27.3%	23.1µM*	-2.8%	u	16.4µM*	-14.7%
CCOc1ccccc1CNC(=O)Cn1cc2c(n1)-c1c(oc(C(=O)N3CCCC3)c1C)CC2	x	13µM*	-38.0%	x	13µM*	x
C=C1C(=O)[C@]23C[C@H]1CCC2[C@]1(C)C(=O)CC[C@@](C)(C(=O)O)C1C[C@@H]3O (some centres undefined)	x	2.91µM*	u	x	3.66µM*	x
O=C1N(C2CCN(Cc3ccc(C(F)(F)F)cc3)CC2)Cc2cccn21	x	x	0.7%[6.33 µM]	x	x	x
COc1ccc(-c2nc(C(C)C)nc3c2CCN(C(=O)c2ccccc2C)CC3)cc1	x	x	-0.2%	x	x	x
Cc1cccc(C)c1Nc1c(-c2ccccc2Cl)nc2cnccn12	x	u	-18.3%	x	20.6µM*	x
O=C(Nc1cccc(C(=O)NC2CC2)c1)c1cccc(S(=O)(=O)Nc2ccc(F)cc2)c1	x	x	-4.0%	x	x	x
O=C1C2C3C=CC(CO)(O3)C2C(=O)N1c1ccccc1-c1ccccc1 (centres undefined)	1.78µM*	2.59µM*	x	5.7%	4.11µM*	2.24µM*
COC(=O)C(=C/C=C/c1ccccc1)C(=O)OC	x	x	-14.6%	x	x	x
CC(C)N1CC=C2C(C#N)=C(N)C(C#N)(C#N)[C@H](c3ccoc3)[C@H]2C1	-23.9%	x	x	12.3%	x	-1.3%
SMILES	RORgamma inh	TDP1 cell CPT	12-LOX inh	ELG1 repair inh	TDP1 cell noCPT	Gal4-VP16 FLuc
COc1cc(/C=N/NC(=O)c2c(C)nc3ccc(Cl)cn23)cc(OC)c1OC	u	u	u	u	u	-5.5%
COc1cc(/C=N\NC(=O)c2c(C)nc3cc(C)ccn23)ccc1O	0.2%	29.3%	7.0%	-2.0%	-2.1%	-9.0%
Cc1occc1C(=O)Nc1sc2c(c1C#N)CCC(C(C)(C)C)C2 (centres undefined)	x	x	-7.1%	x	x	x
COc1ccccc1-c1c(C)[nH]n2c(=O)c(Cc3ccccc3)c(C)nc12	14.1µM*	u	-3.2%	u	u	11.2µM*
COc1ccc(/C=N\NC(=O)C2=NNC(=O)C2C)cc1 (centres undefined)	12.6µM*	-28.7%	0.8%[57.4 µM]	u	-27.2%	3.16µM*
CC1C/C(=C/c2ccccn2)C(=O)/C(=C/c2ccccn2)C1 (centres undefined)	2.82µM*	0.517µM*	x	4.61µM*	0.517µM*	1.41µM*
CN(C(=O)COC(=O)c1c2c(nc3ccccc13)/C(=C/c1cccc([N+](=O)[O-])c1)CCC2)C1CCS(=O)(=O)C1 (centres undefined)	38.8%	3.26µM*	-28.8%	5.8µM*	5.17µM*	-9.6%
CCN(CC)CCNC(=O)c1cc(-c2ccco2)nc2ccccc12	-3.2%	28.5%	u	0.6%	-18.5%	6.9%
COC(=O)c1ccccc1OC	x	x	-13.2%[176 µM]	x	x	x
Clc1ccc(-c2noc(CSc3nnc(-c4ccncc4)n3-c3ccccc3)n2)cc1	10.5%	u	17.6%	16.4µM*	u	u
CCc1nnc(NC(=O)C(CC)CC)s1	-27.0%	2.3%	0.6%	4.3%	21.4%	2.0%
CCOc1cc(NC(=O)CCl)c(OCC)cc1NC(=O)CCl	12.6µM*	2.91µM*	-13.2%	u	1.16µM*	20µM*
CCOC(=O)c1ccc(NC2=CC(=O)CC(c3ccco3)C2)cc1 (centres undefined)	35.1%	-12.6%	-8.3%	0.8%	u	-9.9%[10 µM]
O=C(NCc1ccccc1)c1ccc(Cl)cc1	11.7%	2.7%	34.2%	6.2%	3.2%	-3.7%
COc1ccc2c(CNCc3ccc(C)o3)c(C(=O)O)n(Cc3ccccc3)c2c1	x	-27.0%	-4.2%	x	u	x
N#CCSc1ccc(-c2nc3ccccc3[nH]2)cn1	23.1%	u	-1.3%	u	23.1µM*	-1.4%
Cc1cc(NC(=O)CSc2nnc(-c3ccco3)n2Cc2ccccc2)no1	-34.0%	-25.0%	0.0%	-25.4%	-22.1%	2.7%
Nc1cc2nsnc2cc1Br	12.6µM*	5.8µM*	u	-2.3%	5.8µM*	-10.2%
CCCCCCCCNC1=CC(=O)CC(C)(C)C1	u	u	222.3%	4.7%	16.4µM*	-19.7%
COc1ccc(CC(=O)NC2CCN(c3cc(-c4ccc(F)cc4)[nH]n3)CC2)cc1OC	x	x	36.4%	x	x	x
O=C(c1ccc(CS(=O)c2ccccc2Cl)o1)N1CCN(c2ccccc2F)CC1 (centres undefined)	x	1.3µM*	0.0%	x	1.3µM*	x
